What was measured:
[1] = test system: Vero E6 infected with SARS-CoV-2; experiment: morphology score (similarity to uninfected cells); higher = more like uninfected cells; details: 24 h
[2] = test system: Vero E6 infected with SARS-CoV-2; experiment: SARS-CoV-2 infection rate relative to infected DMSO; higher = more infection, active = 60 or less; details: 24 h

SMILES	morphology score [1]	SARS-CoV-2 infection rate [2]
CCOC(=O)C1=C(N)Oc2ccc(Br)cc2C1C(C#N)C(=O)OCC (configuration not stated) (10 µM)	0.0924	108% (inactive)
N=C(N)NC(=O)c1cnccn1 [pyrazinoylguanidine] (10 µM)	0.0685	108% (inactive)
N[C@H]1CCN(O)C1=O (10 µM)	0.0281	99.2% (inactive)
Cc1cccc(NC(=O)CN2CCC(c3ccccn3)CC2)c1 (10 µM)	-0.0959	108% (inactive)
O[C@@H](COc1cccc2ncccc12)CN1CCN([C@@H]2c3ccccc3[C@@H]3[C@H](c4ccccc42)C3(F)F)CC1 [zosuquidar] (0.833333 µM)	0.0321	108% (inactive)
CNCC(O)c1ccc(O)c(O)c1 (racemic) [DL-Adrenaline] (10 µM)	0.188	109% (inactive)
CN1C[C@H](CNC(=O)OCc2ccccc2)C[C@@H]2c3cccc4c3c(cn4C)C[C@H]21 [metergoline] (10 µM)	0.164	97.5% (inactive)
Cc1cc2c(F)c(Oc3ncnn4cc(OC[C@@H](C)OC(=O)[C@H](C)N)c(C)c34)ccc2[nH]1 [brivanib-alaninate] (10 µM)	0.385	106% (inactive)
C[C@@H](O)[C@H]1C(=O)N2C(C(=O)O)=C(SCCNC=N)C[C@H]12 [imipenem] (10 µM)	-0.161	114% (inactive)
Nc1[nH]cnc2ncnc1-2 [adenine] (10 µM)	0.0482	102% (inactive)
CC(C)c1cccc2c1OC(C(C)C)C(=S)N2CC(=O)O (configuration not stated) (10 µM)	0.0177	102% (inactive)

Source: the supplement of paper PMC13380429
